Source: PubChem BioAssay (NCI)
Compounds without any hit were thinned out: in the full panel of roughly 83,000, 20% have a hit.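 Activity criterion: percent growth below 10, measured after cells in 96-well plates were exposed to a single compound concentration for 48 hours.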 Active and inactive are the calls of the source.

How the values were obtained:
Test in all cases: NCI-60 one-dose screen, 48 h (100 = growth as untreated, 0 = no growth, -100 = all killed)
Conditions in all cases: 10 µM
HCT-15 colon = system: HCT-15 colon
HT29 colon = system: HT29 colon
SNB-75 CNS = system: SNB-75 CNS
SNB-19 CNS = system: SNB-19 CNS
U251 CNS = system: U251 CNS
PC-3 prostate = system: PC-3 prostate
SK-MEL-5 melanoma = system: SK-MEL-5 melanoma
UACC-62 melanoma = system: UACC-62 melanoma
LOX IMVI melanoma = system: LOX IMVI melanoma
SK-MEL-28 melanoma = system: SK-MEL-28 melanoma

Measured: growth

CC(C)c1ncc(CO)n1Cc1c(Cl)cccc1Cl
inactive: HCT-15 colon 97.7% | HT29 colon 99.4% | SNB-75 CNS 91.6% | SNB-19 CNS 142% | U251 CNS 101% | PC-3 prostate 94.4% | SK-MEL-5 melanoma 100% | UACC-62 melanoma 108% | LOX IMVI melanoma 104% | SK-MEL-28 melanoma 120%

O=C(NCCCl)c1cc(Cl)cc(Cl)c1
inactive: HCT-15 colon 97.1% | HT29 colon 107% | SNB-75 CNS 76.8% | SNB-19 CNS 108% | U251 CNS 98.7% | PC-3 prostate 93.2% | SK-MEL-5 melanoma 101% | UACC-62 melanoma 94.9% | LOX IMVI melanoma 102% | SK-MEL-28 melanoma 103%

Nc1ccc(Sc2ccc3c4c2cccc4c(=O)n2c4ccccc4nc32)cc1
inactive: HCT-15 colon 40.5% | HT29 colon 66.7% | SNB-75 CNS 43.7% | SNB-19 CNS 46.3% | U251 CNS 39.9% | PC-3 prostate 50.4% | SK-MEL-5 melanoma 39.4% | UACC-62 melanoma 31.9% | LOX IMVI melanoma 29.2% | SK-MEL-28 melanoma 73.7%

CCOC(=O)Cn1nnc(-c2ccc(OCc3ccccc3F)cc2)n1
inactive: HCT-15 colon 88.5% | HT29 colon 92.4% | SNB-75 CNS 57.8% | SNB-19 CNS 93.9% | U251 CNS 99% | PC-3 prostate 89% | SK-MEL-5 melanoma 91.5% | UACC-62 melanoma 81.4% | LOX IMVI melanoma 85.2% | SK-MEL-28 melanoma 72.9%

O=C1CC(c2cccc(-c3cccnc3)c2)=Nc2ccc(Br)cc2N1
active: SK-MEL-5 melanoma 8.01%
inactive: HCT-15 colon 61.9% | HT29 colon 56.6% | SNB-75 CNS 11.6% | SNB-19 CNS 62.9% | U251 CNS 27.2% | PC-3 prostate 30.8% | UACC-62 melanoma 47.3% | LOX IMVI melanoma 55.8% | SK-MEL-28 melanoma 67.5%

CCN1CCN(c2ccc(Nc3ncnc4c3nnn4CCc3cc(OC)cc(OC)c3)cc2)CC1
inactive: HCT-15 colon 63.6% | HT29 colon 57.9% | SNB-75 CNS 79.8% | SNB-19 CNS 94% | U251 CNS 77.4% | PC-3 prostate 82.2% | SK-MEL-5 melanoma 73.5% | UACC-62 melanoma 93.9% | LOX IMVI melanoma 88.1% | SK-MEL-28 melanoma 101%

C=CCOc1ccc2c(c1)CC[C@@H]1[C@@H]2CC[C@]2(C)C(=O)/C(=N/O)C[C@@H]12
inactive: HCT-15 colon 41.6% | SNB-75 CNS 18.9% | SNB-19 CNS 69.5% | U251 CNS 68.8% | PC-3 prostate 42.1% | SK-MEL-5 melanoma 77.4% | UACC-62 melanoma 93.5% | LOX IMVI melanoma 42.3% | SK-MEL-28 melanoma 106%
active: HT29 colon 2.91%

CNC(=O)c1cc(Oc2ccc(NC(=O)Nc3ccc(Cl)c(OC4CCCCC4)c3)c(F)c2)ccn1
inactive: HCT-15 colon 37.7% | HT29 colon 48.1% | SNB-75 CNS 51.5% | SNB-19 CNS 41.2% | U251 CNS 38.8% | PC-3 prostate 16.6% | SK-MEL-5 melanoma 15.6% | UACC-62 melanoma 32.2% | LOX IMVI melanoma 42.3% | SK-MEL-28 melanoma 75.4%

CCN(CC)CCOC(=O)c1ccc(N=Nc2ccc(O)c(OC)c2)cc1
inactive: HCT-15 colon 103% | HT29 colon 90.7% | SNB-75 CNS 89.3% | SNB-19 CNS 104% | U251 CNS 87.1% | PC-3 prostate 95.4% | SK-MEL-5 melanoma 92% | UACC-62 melanoma 99.8% | LOX IMVI melanoma 92.2% | SK-MEL-28 melanoma 107%

CCCCCC(CCC)COC(=O)c1ccc(OC)cc1 (stereo not given)
inactive: HCT-15 colon 99% | HT29 colon 101% | SNB-75 CNS 89.2% | SNB-19 CNS 112% | U251 CNS 96% | PC-3 prostate 84.1% | SK-MEL-5 melanoma 104% | UACC-62 melanoma 104% | LOX IMVI melanoma 94.5% | SK-MEL-28 melanoma 110%

CCOc1cc(Br)c(C(C)NC(=O)c2cccc(OC)c2)cc1OCC (stereo not given)
active: UACC-62 melanoma -56.2% | SK-MEL-28 melanoma 5.81%
inactive: HCT-15 colon 59.8% | HT29 colon 17.7% | SNB-75 CNS 76.7% | SNB-19 CNS 98.3% | U251 CNS 58.4% | PC-3 prostate 64.9% | SK-MEL-5 melanoma 45.1% | LOX IMVI melanoma 73.4%

CC(=O)OC1Oc2ccccc2-c2oc(=O)c(-c3ccc(F)cc3)cc21 (stereo not given)
active: SK-MEL-5 melanoma -35.4%
inactive: HCT-15 colon 95.8% | HT29 colon 99% | SNB-75 CNS 71.8% | SNB-19 CNS 100% | U251 CNS 76.2% | PC-3 prostate 110% | UACC-62 melanoma 50% | LOX IMVI melanoma 85.3% | SK-MEL-28 melanoma 96.7%

CC1(C)CC(OCCCC[P+](c2ccccc2)(c2ccccc2)c2ccccc2)CC(C)(C)N1O
active: HCT-15 colon 9.52% | SNB-75 CNS -3.17% | SNB-19 CNS 3.91% | U251 CNS 8.32% | PC-3 prostate -45.6% | SK-MEL-5 melanoma -98.4% | UACC-62 melanoma -35.9% | LOX IMVI melanoma -74.2% | SK-MEL-28 melanoma -55.8%
inactive: HT29 colon 10.6%

Cc1cc(OI)c(C(C)C)cc1-c1cc(C(C)C)c(OI)cc1C
inactive: HCT-15 colon 105% | HT29 colon 101% | SNB-75 CNS 107% | SNB-19 CNS 104% | U251 CNS 103% | PC-3 prostate 98.6% | SK-MEL-5 melanoma 103% | UACC-62 melanoma 98.7% | LOX IMVI melanoma 93.4% | SK-MEL-28 melanoma 103%

CCOC(=O)c1c(C)n(-c2ccc(Cl)cc2)c2ccc(OC(=O)/C=C/c3ccccc3)cc12
inactive: HCT-15 colon 60.8% | HT29 colon 66.1% | SNB-75 CNS 66.6% | SNB-19 CNS 89.7% | U251 CNS 83.2% | PC-3 prostate 67.7% | SK-MEL-5 melanoma 79.1% | UACC-62 melanoma 68.1% | LOX IMVI melanoma 91.4% | SK-MEL-28 melanoma 81.9%

CN(C)CCCN1c2ccccc2Sc2ccc(C(F)(F)F)cc21
inactive: HCT-15 colon 17.3% | SNB-19 CNS 35.9% | U251 CNS 19.5% | PC-3 prostate 23.3%
active: HT29 colon -8.15% | SNB-75 CNS -2.79% | SK-MEL-5 melanoma -95.4% | UACC-62 melanoma -52.6% | LOX IMVI melanoma -75.3% | SK-MEL-28 melanoma -64.1%

O=C(COCc1c(-c2ccccc2)no[n+]1[O-])Nc1nc(-c2ccc(Cl)cc2)cs1
inactive: HCT-15 colon 103% | HT29 colon 105% | SNB-75 CNS 98.6% | SNB-19 CNS 107% | U251 CNS 103% | PC-3 prostate 95.7% | SK-MEL-5 melanoma 95.6% | UACC-62 melanoma 99.6% | LOX IMVI melanoma 95.8% | SK-MEL-28 melanoma 111%

COc1ccc(-c2cc(/C=C3\C(=O)Nc4cc(Cl)ccc43)[nH]n2)cc1
inactive: HCT-15 colon 28.6% | SNB-19 CNS 49% | U251 CNS 40.1% | PC-3 prostate 14% | SK-MEL-5 melanoma 25.1% | UACC-62 melanoma 32.4% | LOX IMVI melanoma 38.2% | SK-MEL-28 melanoma 50.5%
active: HT29 colon 1.13% | SNB-75 CNS -27.5%

COc1ccc(N2CCN(c3nc(-c4ccccc4)c(C#N)c(=O)[nH]3)CC2)cc1
inactive: HCT-15 colon 99.4% | HT29 colon 108% | SNB-75 CNS 73.2% | SNB-19 CNS 103% | U251 CNS 95.6% | PC-3 prostate 87.2% | SK-MEL-5 melanoma 96.4% | UACC-62 melanoma 94.8% | LOX IMVI melanoma 99.4% | SK-MEL-28 melanoma 110%

CCOC(=O)c1sc(NC(=O)c2cc(OC)c(OC)c(OC)c2)nc1C
inactive: HCT-15 colon 96.9% | HT29 colon 99.8% | SNB-75 CNS 98.5% | SNB-19 CNS 118% | U251 CNS 106% | PC-3 prostate 65.1% | SK-MEL-5 melanoma 95.6% | UACC-62 melanoma 88.5% | LOX IMVI melanoma 97.3% | SK-MEL-28 melanoma 101%

N#C/C(=C/c1cc([N+](=O)[O-])ccc1Cl)C(N)=O
inactive: HCT-15 colon 83.4% | HT29 colon 80.3% | SNB-75 CNS 88.9% | SNB-19 CNS 99.7% | U251 CNS 93.6% | PC-3 prostate 88.7% | SK-MEL-5 melanoma 98.8% | UACC-62 melanoma 104% | LOX IMVI melanoma 68.8% | SK-MEL-28 melanoma 105%

CC1=CC2OC34COC3CC(OC(=O)C(F)(F)F)C4(C)C2(C)CC1 (stereo not given)
inactive: HCT-15 colon 97.4% | HT29 colon 104% | SNB-75 CNS 86% | SNB-19 CNS 94.5% | U251 CNS 101% | PC-3 prostate 100% | SK-MEL-5 melanoma 97.4% | UACC-62 melanoma 101% | LOX IMVI melanoma 97.1% | SK-MEL-28 melanoma 101%

CCOC(=O)c1c(O)c2cc(-c3ccccc3)nc(OCC)c2c(=O)n1C
inactive: HCT-15 colon 82.7% | HT29 colon 107% | SNB-75 CNS 95.6% | SNB-19 CNS 91.5% | U251 CNS 97.3% | PC-3 prostate 14.3% | SK-MEL-5 melanoma 86.7% | UACC-62 melanoma 99.9% | LOX IMVI melanoma 98.7% | SK-MEL-28 melanoma 84.8%

COc1ccc(-c2nc(-c3ccccc3)c(-c3ccccc3)[nH]2)cc1OC1CCCC1
inactive: HCT-15 colon 19.8% | HT29 colon 35.5% | SNB-75 CNS 70.5% | SNB-19 CNS 66.4% | U251 CNS 39.1% | PC-3 prostate 50.1% | SK-MEL-5 melanoma 67.7% | UACC-62 melanoma 57% | LOX IMVI melanoma 24.3% | SK-MEL-28 melanoma 79.4%

CCOC(=O)c1cc2c(n1Cc1ccccc1)-c1oncc1CC2
inactive: HCT-15 colon 65.3% | HT29 colon 35.4% | SNB-75 CNS 89.2% | SNB-19 CNS 86.2% | U251 CNS 95.6% | PC-3 prostate 76.2% | SK-MEL-5 melanoma 73.5% | UACC-62 melanoma 75.8% | LOX IMVI melanoma 80.9% | SK-MEL-28 melanoma 89.8%

CC1(C)CNC(=O)N1
inactive: HCT-15 colon 98.8% | HT29 colon 94.6% | SNB-75 CNS 94.4% | SNB-19 CNS 103% | U251 CNS 97.4% | PC-3 prostate 93.3% | SK-MEL-5 melanoma 82.6% | UACC-62 melanoma 95.9% | LOX IMVI melanoma 107% | SK-MEL-28 melanoma 114%

CCc1ccc(Nc2cc(C)nc3nc(C)nn23)cc1
inactive: SNB-75 CNS 29.6% | SNB-19 CNS 15.4%
active: HCT-15 colon -3.95% | HT29 colon -76.3% | U251 CNS -98.9% | PC-3 prostate 1.4% | SK-MEL-5 melanoma -97.8% | UACC-62 melanoma -99.1% | LOX IMVI melanoma -98.2% | SK-MEL-28 melanoma -98%

NC1CCC(Nc2nc(NCc3ccc(-c4ccco4)nc3)c3ncn(C4CCCC4)c3n2)CC1 (stereo not given)
inactive: SNB-19 CNS 14.2%
active: HCT-15 colon 3.49% | HT29 colon -21.9% | SNB-75 CNS -46.9% | U251 CNS 5.19% | PC-3 prostate -1.27% | SK-MEL-5 melanoma -6.6% | UACC-62 melanoma -31% | LOX IMVI melanoma -26.2% | SK-MEL-28 melanoma 0.269%
